Screens deposited in PubChem by National Center for Advancing Translational Sciences (NCATS).
nsP2pro primary: Primary qHTS for inhibitors of NSP2Pro chikungunya virus (CHIKV); Polyprotein P1234 (Chikungunya virus (strain S27-African prototype)), Q8JUX6; FRET peptide cleavage, nsP2pro, fluorescence 1 h; Potency, µM (highest dose often 24.9 µM), actives largely listed as inhibitors; actives 1.1% (n = 31,000); AID 1964107, 2024; also: nearly all actives have a fitted effect of over 60% in size
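Recombinant nsP2pro (150 nM) was preincubated with compound 15 min at room temperature in 10 mM Tris-HCl pH 8.0, 0.01% Tween 20. Peptide 2 FRET substrate (2.5 uM) was then added and fluorescence read after 1 h. Seven-point series, up to 25 uM.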
nsP2 cell sec: Secondary cell base assay for inhibitors of NSP2Pro Chikungunya virus (CHIKV); actives 10% (n = 450); Potency, µM (series often up to 51.1 µM), most hits filed as inhibitors; cell-based CHIKV nsP2 protease reporter assay; shares compounds with nsP2pro primary; also: nearly all actives have a fitted effect of over 70% in size
Target sequence (Q8JUX6 220-798 limits assumed): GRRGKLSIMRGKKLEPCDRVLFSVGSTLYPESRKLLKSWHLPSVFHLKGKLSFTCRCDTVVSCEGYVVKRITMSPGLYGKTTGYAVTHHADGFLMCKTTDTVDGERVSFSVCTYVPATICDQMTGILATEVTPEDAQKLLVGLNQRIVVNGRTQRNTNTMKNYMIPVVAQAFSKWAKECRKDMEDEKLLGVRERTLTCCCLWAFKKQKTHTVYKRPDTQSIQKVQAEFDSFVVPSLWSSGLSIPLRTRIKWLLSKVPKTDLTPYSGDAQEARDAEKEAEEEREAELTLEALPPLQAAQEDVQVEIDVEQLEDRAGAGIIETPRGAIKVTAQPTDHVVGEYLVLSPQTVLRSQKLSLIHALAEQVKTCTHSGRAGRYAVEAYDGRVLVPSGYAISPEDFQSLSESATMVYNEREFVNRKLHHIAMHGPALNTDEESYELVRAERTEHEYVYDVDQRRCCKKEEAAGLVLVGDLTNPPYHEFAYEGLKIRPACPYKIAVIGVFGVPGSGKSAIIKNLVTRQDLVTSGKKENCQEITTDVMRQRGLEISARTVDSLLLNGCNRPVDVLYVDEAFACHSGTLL
NSP2 full ctr: Selectivity profile for inhibitors of NSP2Pro chikungunya virus (CHIKV): Full length NSP2 enzyme counterscreen (CHIKV-NSP2); Full-length CHIKV NSP2 protease enzymatic counterscreen; shares compounds with nsP2pro primary; AID 1964101, 2024; actives 39% (n = 410); Potency, µM (series often up to 50.7 µM), usual class: inhibitors; also: nearly all actives have a fitted effect of over 65% in size
Furin counterscr: Selectivity profile for inhibitors of NSP2Pro chikungunya virus (CHIKV): Human furin counterscreen; shares compounds with nsP2pro primary; actives 6% (n = 410); Recombinant human furin enzymatic counterscreen, fluorogenic substrate; Potency, µM (highest dose often 50.6 µM), most hits filed as inhibitors
nsP2 NS23 pep: Selectivity profile for inhibitors of NSP2Pro chikungunya virus (CHIKV): Endogenous NS2/3 peptide Counterscreen; shares compounds with nsP2pro primary; Purified CHIKV nsP2 protease, endogenous NS2/3 peptide cleavage; Potency, µM (series often up to 51 µM), actives largely listed as inhibitors; actives 34% (n = 410); also: nearly all actives have a fitted effect of over 55% in size
Papain counter: Selectivity profile for inhibitors of NSP2Pro chikungunya virus (CHIKV): Papain Counterscreen; AID 1964104, 2024; Potency, µM (series often up to 51 µM), hits mostly inhibitors; shares compounds with nsP2pro primary; actives 5% (n = 410); purified papain protease activity, enzymatic inhibition
nsP2pro confirm: Confirmatory qHTS for inhibitors of NSP2Pro chikungunya virus (CHIKV); actives 43% (n = 410); Potency, µM (doses to about 25.5 µM), actives largely listed as inhibitors; CHIKV nsP2 protease enzymatic activity, qHTS; shares compounds with nsP2pro primary; also: nearly all actives have a fitted effect of over 75% in size
HCV NS3 4A cs: Selectivity profile for inhibitors of NSP2Pro chikungunya virus (CHIKV): NS34A-HCV Counterscreen | shares compounds with nsP2pro primary | HCV NS3/4A protease biochemical counterscreen | Potency, µM (titrated, usually from 50.9 µM), hits mostly inhibitors | actives 20% (n = 410) | AID 1964106, 2024; also: nearly all actives have a fitted effect of over 55% in size
Numbers stand for hits; i = inactive; ? = inconclusive; nt = no result given; ! = not active in a repeat; [ ] = another dose, or the depositor's remark. The sample as a whole holds a higher share of hits than the screen did. Calls follow the shape of the full dose curve.

SMILES | nsP2pro primary | nsP2 cell sec | others
Cc1ccc(-c2nc3ccccn3c2Nc2ccc3c(c2)OCO3)o1 | i | nt
CC1=C(C(=O)O)N2C(=O)[C@@H](NC(=O)[C@H](N)c3ccccc3)[C@H]2SC1 | 0.313µM | i | NSP2 full ctr=i;Furin counterscr=i;nsP2 NS23 pep=i;Papain counter=i;nsP2pro confirm=i;HCV NS3 4A cs=i
Fc1cccc(CN2CCO[C@@H](COc3ccccn3)[C@@H]2c2ccccc2)c1 | i | nt
CCOc1ccc(CCNC(=O)c2cc3cccnc3n2Cc2cccc(C)n2)cc1OCC | i | nt
CC(C)c1cnn2c(NCc3ccccc3-n3cccn3)nc(OC3CCCNC3)nc12 (stereo not given) | i | nt
CCc1noc(-c2cn(C3CCN(C(=O)c4cc(Cl)ccc4F)CC3)nn2)n1 | i | nt
CCCCOc1ccc(C(=O)Nc2ccc3c(c2)CCCN3C(=O)c2cccs2)cc1 | i | nt
C=C1C(=O)O[C@@H]2C[C@@H](C)[C@]34C[C@]5(C(=O)O[C@H]6CC(C)=C([C@H](C)CCCO)[C@H](OC(=O)C(C)CC)[C@H]65)[C@@H](C(C)=C3C[C@@H]12)[C@H]4OC(C)=O (stereo not given in full) | i | nt
Cc1nn(-c2ccc(C(F)(F)F)cc2)c(C)c1[C@@H]1C=C[C@@H](NCc2ccc(N(C)C)cc2)C1 | i | nt
Cc1cc(C)nc(NC(=S)N2CCN(c3cc(Br)cc(C(F)(F)F)c3)CC2)c1 | i | nt
COc1cccc2c1C(=O)c1c(O)c3c(c(O)c1C2=O)C[C@@](O)(C(=O)CO)CC3OC1CC(N2CCOC(OC)C2)C(O)C(C)O1 (stereo not given in full) | i | nt
O=C1c2c(O)ccc(O)c2C(=O)c2c(NCCNCCO)ccc(NCCNCCO)c21 | i | nt
CCOC(=O)Nc1ccc(NCc2c(C)cc(C)cc2C)cc1N | ? | ? | NSP2 full ctr=i;Furin counterscr=i;nsP2 NS23 pep=?;Papain counter=i;nsP2pro confirm=i;HCV NS3 4A cs=i
COCC1CN(C)CC12CCN(C(=O)c1cc3ccccc3[nH]1)CC2 (stereo not given) | i | nt
O=C(O)C(=O)Nc1cccc(-c2nn[nH]n2)c1 | ? | i | NSP2 full ctr=?;Furin counterscr=i;nsP2 NS23 pep=?;Papain counter=i;nsP2pro confirm=10µM;HCV NS3 4A cs=?
CC(C)N1C[C@@H]2OCC(=O)N(Cc3ccccc3)[C@@H]2C1 | i | nt
Nc1cc(NC(=O)Nc2nnc(-c3ccncc3)s2)ccc1Cl | i | nt
CC1=CC(=O)C2C(C)(C)CCCC2(C)C12CCC1(COC(=O)C1)O2 (stereo not given) | i | nt
CC1=NN(c2ccccc2)C(=O)C1 | 0.0351µM! | i | NSP2 full ctr=i;Furin counterscr=i;nsP2 NS23 pep=i;Papain counter=i;nsP2pro confirm=i;HCV NS3 4A cs=i
CC(C(=O)NCCc1ccccn1)C1CCOCC1 (stereo not given) | i | nt
CC(C)NC(=O)OC[C@H]1C[C@@H]2CCN1C[C@@H]2c1cc(C2CCCC2)nc(-c2ccncc2)n1 | 5µM | i | NSP2 full ctr=6.5µM;Furin counterscr=?;nsP2 NS23 pep=18µM;Papain counter=i;nsP2pro confirm=8µM;HCV NS3 4A cs=10µM
CCCCCCCCCCCCCCCCCC(=O)O | ? | i | NSP2 full ctr=3.7µM;Furin counterscr=i;nsP2 NS23 pep=i;Papain counter=21µM;nsP2pro confirm=4µM;HCV NS3 4A cs=i
O=C(NC1CCCCC1)OC[C@H]1C[C@@H]2CCN1C[C@@H]2c1cc(C2CCCC2)nc(-c2ccncc2)n1 | 7.9µM | i | NSP2 full ctr=?;Furin counterscr=?;nsP2 NS23 pep=?;Papain counter=i;nsP2pro confirm=9µM;HCV NS3 4A cs=15µM
Cc1nc(CNc2ncnc3ccc(-c4ccoc4)cc23)cs1 | i | nt
Cc1ccnc(NC(=S)NCCNc2cccc(C(F)(F)F)c2)c1 | i | nt
SMILES | nsP2pro primary | nsP2 cell sec | others
COC(=O)N[C@H](C(=O)N1CCC[C@H]1c1ncc(-c2ccc3c(c2)O[C@@H](c2ccccc2)n2c-3cc3cc(-c4cnc([C@@H]5CCCN5C(=O)[C@@H](NC(=O)OC)C(C)C)[nH]4)ccc32)[nH]1)C(C)C | i | nt
O=C1OC(/C=C/c2ccccc2)=NC/1=C\c1cccnc1 | i | nt
N#Cc1ccc(-c2ccc(CNc3ccc(N4CCC(C(F)(F)F)CC4)cc3)o2)cc1 | 2.8µM | i | NSP2 full ctr=?;Furin counterscr=i;nsP2 NS23 pep=i;Papain counter=i;nsP2pro confirm=?;HCV NS3 4A cs=?
CCCC1CC(C(=O)NC(C(C)Cl)C2OC(SC)C(OP(=O)(O)O)C(O)C2O)N(C)C1 (stereo not given) | i | nt
CCCCCC[C@@H](O)C/C=C\CCCCCCCC(=O)O | i | nt
Cc1cnn(-c2cc(N3CCC(n4cc(C5CCCC5)nn4)CC3)ncn2)c1 | i | nt
CC(C=CC1=C(C)CCCC1(C)C)=CC=CC(C)=CC(=O)Oc1c(C)c(C)c2c(c1C)CC[C@@](C)(CCC[C@H](C)CCC[C@H](C)CCCC(C)C)O2 | i[2.68 µM] | nt
Nc1nc(NCc2ccc(-c3ccnc(C(F)(F)F)c3)cc2)c2ccccc2n1 | i | nt
Cc1cc(C)nc(NC(=S)N2CCN(c3cccc(S(C)(=O)=O)c3)CC2)c1 | i | nt
NC(CO)C(=O)NNCc1ccc(O)c(O)c1O (stereo not given) | 1.76µM | i | NSP2 full ctr=6.51µM;Furin counterscr=i;nsP2 NS23 pep=4.11µM;Papain counter=i;nsP2pro confirm=1.26µM;HCV NS3 4A cs=?
Fc1ccc(C(c2nnc(-c3ccccc3)o2)N2CCN(c3cccc(Cl)c3)CC2)cc1 (stereo not given) | i | nt
Cc1ccc(-c2cc(C(=O)Nc3ccc(C#N)cc3)c3ccccc3n2)cc1C | i | nt
CC(C)c1ccccc1-c1ncc(F)c(NC(C)(C)c2ccc(-c3cccnc3)cc2)n1 | i | nt
C=C(C)C(=O)OC1CC(CO)CCC/C(CO)=C/C2OC(=O)C(=C)C21 (stereo not given) | i | nt
O=C(Nc1nc(-c2ccccc2)cs1)c1ccncc1NS(=O)(=O)c1ccc2c(c1)CCC2 | i | nt
C=C1CCC2C(C)(CO)C(O)CCC2(C)C1C/C=C1\C=COC1=O (stereo not given) | i | nt
NC(=O)CN1CCC(c2nc(-c3ccc4nc[nH]c4c3)no2)CC1 | i | nt
Cc1ccccc1-c1nc(Cn2ccnc2C(C)C)c(C)o1 | i | nt
Cn1nnnc1Sc1ncnc2scc(I)c12 | 2.2µM | 7.3µM | NSP2 full ctr=i;Furin counterscr=i;nsP2 NS23 pep=i;Papain counter=i;nsP2pro confirm=i;HCV NS3 4A cs=?
Cc1cc(C)cc(N2CCN(C(=S)Nc3cc(C)cc(C)n3)CC2)c1 | i | nt
CCSc1ncc(Cl)c(C(=O)Nc2ccc(S(=O)(=O)N(C)c3ccccc3)cc2)n1 | i | nt
CCCCOc1ccc(C(=O)CCN2CCCCC2)cc1 | 2.2µM | ? | NSP2 full ctr=10µM;Furin counterscr=?;nsP2 NS23 pep=13µM;Papain counter=?;nsP2pro confirm=9µM;HCV NS3 4A cs=i
